The text below walks through data of PubChem BioAssay (EPA / NIEHS).

The structures appear in SMILES notation. Active and inactive are the calls of the source. The calls were made as follows: active = hit-call score of the fitted dose curve at least 0.9, where 1 is the maximum; inactive = score below 0.9.

In test [1] the target is Bile acid receptor (Homo sapiens) (UniProt Q96RI1). The test can be described thus: ATG_IR1_CIS: Attagene CIS-FACTORIAL HepG2 Assay for human Nuclear Receptor Subfamily 1 Group H Member 4 (NR1H4), IR1 submotif (AID 2282946). The note with it: IR1 reporter transcription, actives raise or lower the signal. The gist of the method: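 HepG2 cells transiently transfected with multiplexed cis-element reporter units read endogenous transcription factor activity. After 24 h compound exposure, reporter mRNA was quantified by RT-PCR, fluorescent labelling, HpaI digestion and capillary electrophoresis; bidirectional fitting versus DMSO baseline.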
Bile acid receptor (Homo sapiens), sequence (Q96RI1 whole entry, looked up): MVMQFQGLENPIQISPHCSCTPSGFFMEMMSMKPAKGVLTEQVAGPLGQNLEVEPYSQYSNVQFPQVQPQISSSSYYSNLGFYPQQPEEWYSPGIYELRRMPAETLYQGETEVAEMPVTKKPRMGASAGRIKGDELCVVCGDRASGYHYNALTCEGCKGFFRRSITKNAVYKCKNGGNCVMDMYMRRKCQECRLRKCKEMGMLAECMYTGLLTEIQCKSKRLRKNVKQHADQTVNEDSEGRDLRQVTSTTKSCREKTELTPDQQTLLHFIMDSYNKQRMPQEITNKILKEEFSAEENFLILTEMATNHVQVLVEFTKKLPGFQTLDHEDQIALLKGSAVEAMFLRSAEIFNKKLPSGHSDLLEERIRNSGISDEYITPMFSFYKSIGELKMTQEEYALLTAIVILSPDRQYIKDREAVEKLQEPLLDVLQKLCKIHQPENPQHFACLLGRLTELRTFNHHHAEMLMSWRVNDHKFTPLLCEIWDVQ

The nature of test [2]: ATG_GRE_CIS: Attagene CIS-FACTORIAL HepG2 Assay for human Glucocorticoid Response Elements (GRE) (AID 2282947). The note with it: HepG2 GRE cis-reporter, Attagene multiplex mRNA; actives raise or lower the signal. Put shortly: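 Reporter transcripts read by RT-PCR with capillary electrophoresis fluorescence after a 24 h chemical exposure of HepG2 cells transiently transfected with multiple cis-element reporter units. Gain or loss fitted against DMSO.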

Test [3] can be described thus: ATG_ISRE_CIS: Attagene CIS-FACTORIAL HepG2 Assay for human Interferon Regulatory Factor 1 (IRF1) binding to an Interferon-Stimulated Response Element (ISRE) (AID 2282948). The note with it: HepG2 ISRE cis-reporter (Attagene), mRNA transcription readout; actives raise or lower the signal. Put shortly: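 Endogenous transcription factor activity read as reporter transcript abundance via RT-PCR and capillary electrophoresis. HepG2 cells transiently transfected, 24 h chemical exposure. Gain or loss fitted against DMSO baseline.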

A short description of test [4]: ATG_M_32_CIS: Attagene CIS-FACTORIAL HepG2 Assay for M32 Transcription Factor (Internal Marker) (AID 2282949).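 Also: background control marker of the multiplexed CIS panel rather than a real target.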 The note with it: HepG2 Attagene cis-factorial M32 reporter, mRNA; actives raise or lower the signal. The gist of the method:
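HepG2 transfectants (cis-regulated reporter transcription units) dosed 24 h. Reporter mRNA by RT-PCR plus CE, analysed as gain or loss relative to DMSO.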

For test [5], the target named is Hypoxia-inducible factor 1-alpha (Homo sapiens) (UniProt Q16665). The test is described as follows: ATG_HIF1a_CIS: Attagene CIS-FACTORIAL HepG2 Assay for human Hypoxia Inducible Factor 1 (HIF1A) (AID 2282951). The note with it: HepG2 Attagene cis-factorial HIF1a reporter transcription; actives raise or lower the signal. Put shortly: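 Dosed 24 h, transfected HepG2 cells yielded total RNA whose reporter transcripts were RT-PCR-amplified and sized by capillary electrophoresis using fluorescent labelling; DMSO defined baseline, with gain and loss of signal both fitted.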
Hypoxia-inducible factor 1-alpha (Homo sapiens), sequence (Q16665 whole entry, looked up): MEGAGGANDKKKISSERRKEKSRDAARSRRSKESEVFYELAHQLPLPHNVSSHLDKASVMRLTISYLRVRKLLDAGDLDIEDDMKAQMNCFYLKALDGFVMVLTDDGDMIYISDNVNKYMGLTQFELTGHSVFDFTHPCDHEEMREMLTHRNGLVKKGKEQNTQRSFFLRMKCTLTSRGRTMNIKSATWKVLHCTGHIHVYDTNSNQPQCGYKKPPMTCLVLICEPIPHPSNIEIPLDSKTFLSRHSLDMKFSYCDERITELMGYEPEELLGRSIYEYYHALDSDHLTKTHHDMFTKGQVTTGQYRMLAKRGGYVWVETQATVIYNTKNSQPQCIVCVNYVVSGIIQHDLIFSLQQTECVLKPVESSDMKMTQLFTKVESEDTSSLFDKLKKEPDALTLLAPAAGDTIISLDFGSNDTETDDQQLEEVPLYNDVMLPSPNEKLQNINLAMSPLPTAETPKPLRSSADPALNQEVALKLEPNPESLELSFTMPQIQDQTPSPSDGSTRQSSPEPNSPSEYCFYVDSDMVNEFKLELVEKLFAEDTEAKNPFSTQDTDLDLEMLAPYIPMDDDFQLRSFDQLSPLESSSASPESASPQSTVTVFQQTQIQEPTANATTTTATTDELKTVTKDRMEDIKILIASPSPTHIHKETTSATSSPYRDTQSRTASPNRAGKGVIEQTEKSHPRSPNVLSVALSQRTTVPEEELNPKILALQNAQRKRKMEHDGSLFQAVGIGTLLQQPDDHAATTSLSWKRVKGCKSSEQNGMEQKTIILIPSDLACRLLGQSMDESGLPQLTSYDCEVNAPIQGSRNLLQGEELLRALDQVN

Test [6] deals with Hepatocyte nuclear factor 6 (Homo sapiens) (UniProt Q9UBC0). The test can be described thus: ATG_HNF6_CIS: Attagene CIS-FACTORIAL HepG2 Assay for human Hepatocyte Nuclear Factor 6 (HNF6) (AID 2282952). The note with it: HepG2 Attagene cis-factorial HNF6 reporter transcription; actives raise or lower the signal. The gist of the method: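 First, HepG2 cells were transfected with the multiplexed cis reporter library and dosed with chemical for 24 h. Next, RNA was reverse-transcribed, PCR-amplified and fluorescently labelled. Finally, HpaI-digested fragments were read by capillary electrophoresis.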
Hepatocyte nuclear factor 6 (Homo sapiens), sequence (Q9UBC0 whole entry, looked up, the tested form may be a part): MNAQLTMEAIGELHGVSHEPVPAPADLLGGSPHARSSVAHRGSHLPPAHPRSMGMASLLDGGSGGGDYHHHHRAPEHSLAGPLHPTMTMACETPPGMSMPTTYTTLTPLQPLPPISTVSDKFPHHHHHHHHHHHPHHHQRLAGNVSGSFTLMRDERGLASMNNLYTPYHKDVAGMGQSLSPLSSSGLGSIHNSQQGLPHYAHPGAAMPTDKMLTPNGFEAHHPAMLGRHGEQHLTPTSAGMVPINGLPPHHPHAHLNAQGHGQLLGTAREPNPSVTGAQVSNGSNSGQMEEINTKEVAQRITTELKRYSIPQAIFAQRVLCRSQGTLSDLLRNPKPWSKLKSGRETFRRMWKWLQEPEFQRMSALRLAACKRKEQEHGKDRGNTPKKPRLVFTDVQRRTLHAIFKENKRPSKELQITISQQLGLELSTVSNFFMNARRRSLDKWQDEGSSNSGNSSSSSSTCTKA

For test [7], the target named is Heat shock factor protein 1 (Homo sapiens) (UniProt Q00613). The test can be described thus: ATG_HSE_CIS: Attagene CIS-FACTORIAL HepG2 Assay for human Heat Shock Transcription Factor 1 (HSE) (AID 2282953). The note with it: HepG2 HSE cis-reporter, Attagene RNA transcription; actives raise or lower the signal. Put shortly: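 Reporter mRNA induction in HepG2 is measured 24 h after dosing, using transiently transfected multiplexed cis-regulated reporter units. Signal comes from capillary electrophoresis of labelled RT-PCR products, with DMSO as negative control.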
Heat shock factor protein 1 (Homo sapiens), sequence (Q00613 whole entry, looked up): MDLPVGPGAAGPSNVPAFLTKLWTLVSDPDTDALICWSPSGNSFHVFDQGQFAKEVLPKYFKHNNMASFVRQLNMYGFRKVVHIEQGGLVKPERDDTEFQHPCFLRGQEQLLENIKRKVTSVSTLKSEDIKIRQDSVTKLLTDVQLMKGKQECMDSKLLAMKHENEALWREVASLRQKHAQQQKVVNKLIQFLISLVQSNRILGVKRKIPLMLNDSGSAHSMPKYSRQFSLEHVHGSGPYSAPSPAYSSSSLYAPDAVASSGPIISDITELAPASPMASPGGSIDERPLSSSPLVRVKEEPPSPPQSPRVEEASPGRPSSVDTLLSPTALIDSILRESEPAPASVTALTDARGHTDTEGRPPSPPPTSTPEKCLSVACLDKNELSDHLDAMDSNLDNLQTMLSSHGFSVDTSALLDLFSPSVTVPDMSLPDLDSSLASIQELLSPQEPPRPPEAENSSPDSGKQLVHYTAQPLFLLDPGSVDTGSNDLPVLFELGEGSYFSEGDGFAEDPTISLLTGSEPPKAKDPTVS

Test [8] can be described thus: ATG_MRE_CIS: Attagene CIS-FACTORIAL HepG2 Assay for human Metal Responsive Element (MRE) (AID 2282954). The note with it: HepG2 MRE cis-reporter transcription, Attagene multiplex; actives raise or lower the signal. The gist of the method: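 Endogenous MRE-dependent transcription read as reporter mRNA in transiently transfected human HepG2 cells at 24 h. RNA reverse-transcribed, PCR-amplified, labelled and resolved by capillary electrophoresis; gain or loss relative to DMSO.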

The nature of test [9]: ATG_PBREM_CIS: Attagene CIS-FACTORIAL HepG2 Assay for human Phenobarbital-responsive Enhancer Module (PBREM) (AID 2282955). The note with it: HepG2 PBREM cis-reporter, Attagene multiplexed transcription; actives raise or lower the signal. Put shortly: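 Transfected liver-derived HepG2 cells exposed 24 h; PBREM reporter transcript quantified via RT-PCR and capillary electrophoresis, with activity in either direction referenced to DMSO.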

Test [10] is described as follows: ATG_PXRE_CIS: Attagene CIS-FACTORIAL HepG2 Assay for human Pregnane X Receptor Element (PXRE) (AID 2282957). The note with it: HepG2 Attagene CIS-FACTORIAL PXRE reporter, mRNA; actives raise or lower the signal. The gist of the method:
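After a 24 h chemical incubation, total RNA from transfected HepG2 cells was reverse-transcribed and reporter cDNA amplified, FAM-labeled, HpaI-digested and sized by capillary electrophoresis. DMSO served as baseline for bidirectional curve fitting.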

A short description of test [11]: ATG_RORE_CIS: Attagene CIS-FACTORIAL HepG2 Assay for human RAR-related Orphan Receptor Element (RORE) (AID 2282959). The note with it: HepG2 Attagene cis-factorial RORE reporter, mRNA; actives raise or lower the signal. The gist of the method:
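Transiently transfected HepG2 reporter cells were treated 24 h. Reporter transcripts were detected by RT-PCR and capillary electrophoresis, with bidirectional fitting against DMSO.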

Test [12] can be described thus: ATG_Sox_CIS: Attagene CIS-FACTORIAL HepG2 Assay for human SRY-box transcription factor (SOX) (AID 2282960). The note with it: HepG2 Attagene cis-factorial SOX reporter, mRNA; actives raise or lower the signal. The gist of the method: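 Gain- or loss-of-signal endpoint, fitted bidirectionally with DMSO as negative control. Based on reporter mRNA from transfected HepG2 cells harvested 24 h post-treatment and quantified via RT-PCR and capillary electrophoresis.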

Test [13] has as its target Transcription factor Sp1 (Homo sapiens) (UniProt P08047). The test can be described thus: ATG_Sp1_CIS: Attagene CIS-FACTORIAL HepG2 Assay for human Specificity Protein 1 (Sp1) (AID 2282961). The note with it: HepG2 Sp1 cis-reporter transcription, actives raise or lower the signal. The gist of the method:
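Endpoint reflects endogenous Sp1 transcriptional activity, not an exogenous fusion protein: HepG2 cells with transfected cis-regulated reporters, 24 h dosing, RT-PCR/capillary electrophoresis mRNA read-out, DMSO-normalised bidirectional fit.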

The nature of test [14]: ATG_SREBP_CIS: Attagene CIS-FACTORIAL HepG2 Assay for human Sterol Regulatory Element Binding (SREBP) (AID 2282962). The note with it: HepG2 Attagene cis-factorial SREBP reporter, mRNA; actives raise or lower the signal. Put shortly:
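Endogenous SREBP activity read as cis-element-driven reporter transcript in transiently transfected HepG2, 24 h post-dosing; quantified via RT-PCR plus capillary electrophoresis of fluorescent fragments. Gain or loss of signal fitted relative to DMSO baseline.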

In test [15] the target is Signal transducer and activator of transcription 3 (Homo sapiens) (UniProt P40763). The test is described as follows: ATG_STAT3_CIS: Attagene CIS-FACTORIAL HepG2 Assay for human Signal Transducer and Activator of Transcription 3 (STAT3) (AID 2282963). The note with it: HepG2, Attagene cis-factorial STAT3 reporter transcription; actives raise or lower the signal. The gist of the method:
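Readout is reporter transcript quantified by RT-PCR and capillary electrophoresis, with 6-FAM primer extension and HpaI digestion. Total RNA is taken 24 h after dosing transiently transfected HepG2 carrying cis-regulated reporter units. Bidirectional fit against DMSO.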

Test [16] can be described thus: ATG_TA_CIS: Attagene CIS-FACTORIAL HepG2 Assay for human TA Basal Promoter (AID 2282964). The note with it: HepG2 Attagene CIS-factorial TA basal promoter reporter; actives raise or lower the signal. Put shortly: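 Cis-factorial format in HepG2: reporters report endogenous factors, not chimeric Gal4 fusions. After 24 h treatment, reporter transcripts were measured by RT-PCR-capillary electrophoresis fluorescence, analysed bidirectionally versus DMSO.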

A short description of test [17]: ATG_TCF_b_cat_CIS: Attagene CIS-FACTORIAL HepG2 Assay for human T-Cell-Factor with beta-catenin (TCF/b-cat) (AID 2282965). The note with it: HepG2 TCF/beta-catenin cis-reporter transcription, actives raise or lower the signal. The gist of the method:
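Endogenous TCF/LEF activity read as reporter transcript level via RT-PCR and capillary electrophoresis fluorescence in transfected HepG2, 24 h exposure; gain or loss of signal fitted against DMSO controls.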

A short description of test [18]: ATG_M_06_CIS: Attagene CIS-FACTORIAL HepG2 Assay for M06 Transcription Factor (Internal Marker) (AID 2282950). The note with it: HepG2 Attagene CIS-FACTORIAL M06 internal marker reporter; actives raise or lower the signal. Put shortly: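 Measured 24 h post-dosing in transiently transfected HepG2 cells, this internal-marker endpoint reports reporter mRNA via RT-PCR with fluorescent primer extension and capillary electrophoresis. DMSO served as negative control and baseline for bidirectional fitting.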

In test [19] the target is Paired box protein Pax-6 (Homo sapiens) (UniProt P26367). The test can be described thus: ATG_Pax6_CIS: Attagene CIS-FACTORIAL HepG2 Assay for human Paired Box 6 (PAX6) (AID 2282956). The note with it: HepG2 CIS-FACTORIAL PAX6 reporter transcription, RNA readout; actives raise or lower the signal. The gist of the method:
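Read-out is reporter transcript level, measured by RT-PCR with fluorescent primer extension and capillary electrophoresis after 24 h dosing of transfected HepG2 cells. Activity in either direction fitted relative to DMSO control.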

Transcription factor Sp1 (Homo sapiens), sequence (P08047 whole entry, looked up, the tested form may be a part): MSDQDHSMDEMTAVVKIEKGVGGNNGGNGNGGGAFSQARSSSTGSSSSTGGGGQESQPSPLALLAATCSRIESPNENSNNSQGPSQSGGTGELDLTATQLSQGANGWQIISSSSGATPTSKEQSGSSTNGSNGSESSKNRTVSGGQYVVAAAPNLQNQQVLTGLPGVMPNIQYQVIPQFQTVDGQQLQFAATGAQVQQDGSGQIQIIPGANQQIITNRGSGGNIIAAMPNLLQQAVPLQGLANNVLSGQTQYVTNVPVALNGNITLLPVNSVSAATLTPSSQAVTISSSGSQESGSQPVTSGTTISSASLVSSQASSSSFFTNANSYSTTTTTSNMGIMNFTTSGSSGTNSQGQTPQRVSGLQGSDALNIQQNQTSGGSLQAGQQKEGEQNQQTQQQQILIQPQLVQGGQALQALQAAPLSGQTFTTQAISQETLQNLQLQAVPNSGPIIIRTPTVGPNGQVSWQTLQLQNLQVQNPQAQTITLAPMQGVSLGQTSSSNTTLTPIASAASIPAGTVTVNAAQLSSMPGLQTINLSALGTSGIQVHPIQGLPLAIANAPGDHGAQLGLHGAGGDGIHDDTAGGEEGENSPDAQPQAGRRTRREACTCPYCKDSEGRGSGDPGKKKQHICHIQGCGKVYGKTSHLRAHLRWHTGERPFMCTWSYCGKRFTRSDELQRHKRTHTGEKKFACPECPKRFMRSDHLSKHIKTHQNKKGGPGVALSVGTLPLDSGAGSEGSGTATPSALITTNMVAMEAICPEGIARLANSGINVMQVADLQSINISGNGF
Signal transducer and activator of transcription 3 (Homo sapiens), sequence (P40763 whole entry, looked up): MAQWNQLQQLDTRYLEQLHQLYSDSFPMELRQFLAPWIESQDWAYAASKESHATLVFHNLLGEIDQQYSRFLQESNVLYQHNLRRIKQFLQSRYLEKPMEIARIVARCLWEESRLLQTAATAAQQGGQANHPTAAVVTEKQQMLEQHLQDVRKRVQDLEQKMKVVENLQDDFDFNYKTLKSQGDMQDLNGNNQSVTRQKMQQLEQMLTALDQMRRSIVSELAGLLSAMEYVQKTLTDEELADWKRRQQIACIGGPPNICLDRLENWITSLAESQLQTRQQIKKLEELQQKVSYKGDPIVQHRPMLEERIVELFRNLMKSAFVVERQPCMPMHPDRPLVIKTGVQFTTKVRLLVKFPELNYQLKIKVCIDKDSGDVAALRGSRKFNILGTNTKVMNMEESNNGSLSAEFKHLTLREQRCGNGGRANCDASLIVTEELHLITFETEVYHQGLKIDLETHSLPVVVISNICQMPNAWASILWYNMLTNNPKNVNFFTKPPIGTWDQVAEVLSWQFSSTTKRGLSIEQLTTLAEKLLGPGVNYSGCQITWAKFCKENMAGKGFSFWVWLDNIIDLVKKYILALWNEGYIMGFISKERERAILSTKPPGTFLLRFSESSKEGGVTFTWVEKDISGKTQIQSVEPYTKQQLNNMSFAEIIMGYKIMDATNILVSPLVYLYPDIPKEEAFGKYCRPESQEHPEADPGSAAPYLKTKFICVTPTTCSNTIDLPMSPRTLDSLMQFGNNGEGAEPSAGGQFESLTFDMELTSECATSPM
Paired box protein Pax-6 (Homo sapiens), sequence (P26367 whole entry, looked up): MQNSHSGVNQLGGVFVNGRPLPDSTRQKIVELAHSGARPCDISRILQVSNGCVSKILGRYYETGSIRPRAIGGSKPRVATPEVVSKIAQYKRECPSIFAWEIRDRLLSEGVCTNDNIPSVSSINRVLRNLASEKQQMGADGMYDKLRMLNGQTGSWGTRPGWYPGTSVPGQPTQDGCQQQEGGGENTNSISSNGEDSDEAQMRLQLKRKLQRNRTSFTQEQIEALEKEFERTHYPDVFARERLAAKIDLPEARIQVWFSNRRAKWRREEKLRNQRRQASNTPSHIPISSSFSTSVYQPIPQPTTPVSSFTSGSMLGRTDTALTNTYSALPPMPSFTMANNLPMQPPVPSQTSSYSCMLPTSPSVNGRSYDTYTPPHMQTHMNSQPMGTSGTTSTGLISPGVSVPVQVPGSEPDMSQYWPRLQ

Take `OCCCl`: the compound was classed as inactive in test [1], in test [2], in [3], in [4], in test [5] and in test [6]. In addition, the compound was classed as inactive in test [7], in [8], in test [9], in test [10], in test [11] and in [12]. In addition, the compound was called inactive in test [13], in [14], in test [15], in test [16] and in [17].
In the case of `CN(C)c1ccc(C(=O)c2ccc(N(C)C)cc2)cc1`, the compound was classed as inactive in test [1], in [2], in test [3], in [4], in test [18] and in [5]. Moreover, the outcome in [6], in [7], in test [8], in [9], in [19] and in test [11] was inactive. The call in test [12], in test [13], in test [14], in test [16] and in [17] was inactive. Further, in [10], the concentration at half-maximal activity (AC50) was 3.72 µM (active).
In the case of `Nc1ccc(Cl)cc1N`, the result in [1], in [2], in test [3], in [4], in test [6] and in test [7] was inactive. Further, the outcome in test [9], in test [13], in test [14], in [15] and in test [17] was inactive. Besides, the AC50 in [5] was 27.6 µM (active); in test [8], 22.9 µM (active); in test [10] it was 26.1 µM (active); in test [11] it was 27.7 µM (active); in test [12], 26.8 µM (active); in [16], 9.74 µM (active).
As to `Cc1cc(N=Nc2ccccc2C)ccc1N`, the compound was classed as inactive in test [1], in test [2], in test [3], in test [4], in test [18] and in test [6]. In addition, the compound was classed as inactive in test [12], in test [13], in test [14] and in test [17]. Further, the AC50 in test [5] was 24.7 µM (active); in test [7] it was 53.8 µM (active); in test [8], 27.9 µM (active); in test [9] it was 33.4 µM (active); in test [10], 13.9 µM (active); in [11], 23 µM (active). The AC50 in [16] is 19 µM (active).
Regarding `CCOC(=O)[C@]1(c2ccccc2)Oc2ccccc2[C@@H]1N`, the outcome in test [1], in test [18] and in test [17] was inactive. Further, the AC50 was 52.6 µM (active) in [2]; 33 µM (active) in [3]; 52.7 µM (active) in test [4]; 1.78 µM (active) in test [5]; 43.3 µM (active) in [6]; 61.8 µM (active) in test [7]. In addition, the AC50 in test [8] is 33 µM (active); in [9], 9.64 µM (active); in test [10], 9.53 µM (active); in test [11] it was 33 µM (active); in test [12], 50.3 µM (active); in test [13], 49.6 µM (active). Besides, the AC50 in test [14] was 12.3 µM (active); in test [16] it was 33 µM (active).
For the compound `CN(C)C(=O)Nc1ccc(Cl)cc1`, the outcome in test [1], in test [2], in test [3], in test [4], in test [18] and in test [5] was inactive. The call in test [6], in test [7], in test [8], in [9], in test [10] and in test [11] was inactive. Also, the result in [12], in test [13], in [14], in test [15], in test [16] and in test [17] was inactive.
On to `Nc1ccc(N=Nc2ccccc2)cc1`, for which the compound was classed as inactive in [1], in [2], in test [4], in test [6], in [7] and in [12]. For the same compound, the outcome in test [13], in test [14] and in test [15] was inactive. The AC50 is 57.2 µM (active) in test [3]; 58.1 µM (active) in test [5]; 67 µM (active) in [8]; 67.3 µM (active) in [9]; 57.7 µM (active) in test [10]; 40.7 µM (active) in test [11]. The AC50 is 52.2 µM (active) in test [16] and 27.4 µM (active) in [17].
